Among the data in the antibiotic and cytotoxicity screens of Wong et al. (2023) are cytotoxicity call values, retold here.

The whole screen tested about 39,000 compounds, of which about 3,300 (8.5%) were called active. This excerpt belongs to a sample that is enriched for actives.

The test system of the assay is HepG2. The assay is described as follows: cytotoxicity call (relative viability < 0.9). Particulars: 10 µM.
Regarding `C[C@@H]1CN([C@H](C)CO)C(=O)Cc2cc(NS(=O)(=O)c3cccs3)ccc2O[C@H]1CN(C)C(=O)Nc1cccc2ccccc12`, the cytotoxicity call was “inactive”. With `CCC=CCC=CCC=CCC=CCC=CCCCC(=O)OCC` [OMEGA-3-ACID ESTERS (EPA shown) ] the entry was “inactive”; with `COc1ccc(C#Cc2cnc3c(c2)C(=O)N([C@H](C)CO)C[C@H](C)[C@H](CN(C)S(=O)(=O)c2cccc(F)c2)O3)cc1OC`, “inactive”.

On to `O=C(N[C@H](c1ccc(Cl)cc1)c1ccsc1)C1CCN(Cc2ccc(Oc3ccccc3)cc2)CC1`, for which the cytotoxicity call was “inactive”. With `CO[C@H]1CN(C)C(=O)c2cc(NC(=O)C3CCOCC3)ccc2OC[C@@H](C)N(Cc2cccnc2)C[C@@H]1C` the entry was “inactive”; with `O=c1[nH]c(=O)c2cc(Br)ccc2[nH]1`, “active”. The entry for `C[C@H](CO)N1C[C@H](C)[C@H](CN(C)Cc2ccc(C(=O)Nc3ccccc3N)cc2)Oc2ccc(NC(=O)C3CCCCC3)cc2CC1=O` is “inactive”; for `C[C@@H]1CN([C@@H](C)CO)C(=O)c2cccc(NC(=O)CCCCCC(=O)Nc3ccccc3N)c2O[C@H]1CN(C)C(=O)Nc1ccc(C(F)(F)F)cc1` it is “inactive”. With `C[C@@H]1CN([C@@H](C)CO)C(=O)c2cccc(NC(=O)c3ccncc3)c2O[C@@H]1CN(C)S(=O)(=O)c1cccs1` the entry was “active”; with `C[C@@H]1CN([C@H](C)CO)C(=O)c2cc(NS(=O)(=O)c3cccs3)ccc2O[C@@H](C)CCCCO[C@@H]1CN(C)Cc1ccc(C(F)(F)F)cc1`, “inactive”; with `COc1ccc(NC(=O)N(C)C[C@H]2Oc3c(NC(=O)Nc4ccc(C(F)(F)F)cc4)cccc3C(=O)N([C@@H](C)CO)C[C@H]2C)cc1`, “active”. Consider `CCNC(=S)N1CCCC[C@@H]1CO`, for which the cytotoxicity call was “inactive”.

`COc1ccc(S(=O)(=O)Nc2ccc3c(c2)CC(=O)N([C@@H](C)CO)C[C@H](C)[C@H](CN(C)Cc2ccc(Cl)c(Cl)c2)O3)cc1`: the cytotoxicity call was “active”.

On to `C[C@@H]1CN([C@@H](C)CO)S(=O)(=O)c2ccc(C#C[C@@H](C)O)cc2O[C@H]1CN(C)C(=O)Nc1ccccc1`, for which the cytotoxicity call was “inactive”. For `C[C@H]1CN([C@@H](C)CO)C(=O)c2cccc(NC(=O)Nc3cccc4ccccc34)c2O[C@@H]1CN(C)S(=O)(=O)c1ccc(Cl)cc1`, the cytotoxicity call was “inactive”. With `C[C@@H]1CN([C@H](C)CO)C(=O)c2cccc(NC(=O)Nc3ccc4c(c3)OCO4)c2O[C@H]1CN(C)Cc1ccc(Oc2ccccc2)cc1` the entry was “active”; with `C[C@H](CO)N1C[C@H](C)[C@H](CN(C)Cc2ccc(-c3ccccc3)cc2)Oc2ccc(NC(=O)CCC(F)(F)F)cc2C1=O`, “active”; with `Cn1cnc(CCNC(=O)C[C@@H]2CC[C@@H]3[C@H](COC[C@@H](O)CN3C(=O)Nc3ccc(Cl)cc3)O2)c1`, “inactive”. The entry for `COc1ccc([C@@H]([C@H](Cc2ccccc2)OC(C)=O)N2C[C@H](CC(=O)N(C)C)[C@@H]3[C@H]([C@@H]2Cc2ccccc2)N(C)O[C@H]3c2ccccc2)cc1` is “inactive”. The entry for `Cc1ccc(S(=O)(=O)N(C)C[C@H]2Oc3ccc(NS(=O)(=O)c4cccs4)cc3C(=O)N([C@H](C)CO)C[C@@H]2C)cc1` is “inactive”; for `C[C@@H]1CN([C@H](C)CO)C(=O)c2cc(NC(=O)CCN3CCOCC3)ccc2O[C@@H]1CN(C)C(=O)Nc1ccccc1` it is “inactive”.

`C[C@@H]1CCCCO[C@@H](CN(C)C(=O)Nc2ccc3c(c2)OCO3)[C@H](C)CN([C@H](C)CO)C(=O)c2cc(NS(=O)(=O)c3ccccc3)ccc2O1`: the cytotoxicity call is “inactive”. On to `C[C@H]1CN([C@@H](C)CO)C(=O)c2cccc(NC(=O)Nc3ccc(C(F)(F)F)cc3)c2O[C@H]1CN(C)C(=O)Nc1cccc2ccccc12`, for which the cytotoxicity call is “inactive”. `CC(C)NC(=O)Nc1ccc2c(c1)C(=O)N([C@@H](C)CO)C[C@@H](C)[C@H](CN(C)Cc1ccc(C(=O)O)cc1)O2`: the cytotoxicity call is “inactive”. On to `CC(C)NC(=O)Nc1ccc2c(c1)CC(=O)N([C@@H](C)CO)C[C@@H](C)[C@H](CN(C)S(=O)(=O)c1ccc(F)cc1)O2`, for which the cytotoxicity call is “inactive”. For `C[C@H]1CN([C@@H](C)CO)C(=O)c2cc(NC(=O)Cn3cnnn3)ccc2O[C@H]1CN(C)S(=O)(=O)c1cccs1`, the cytotoxicity call is “inactive”. Regarding `C[C@@H]1CCCCO[C@@H](CN(C)C(=O)Nc2cccc3ccccc23)[C@@H](C)CN([C@@H](C)CO)C(=O)c2cc(NC(=O)c3ccccc3)ccc2O1`, the cytotoxicity call was “inactive”. With `C[C@@H]1CN([C@@H](C)CO)C(=O)c2cccc(NC(=O)c3cnccn3)c2O[C@H]1CN(C)C(=O)NC1CCCCC1` the entry was “inactive”.

On to `CC(=O)O[C@@]1(C)C[C@@H](O)[C@@H]2C=CO[C@@H](O[C@@H]3O[C@H](CO)[C@@H](O)[C@H](O)[C@H]3O)[C@@H]21`, for which the cytotoxicity call was “inactive”.

With `O=c1ccc2c[nH][nH]c-2c1`, the cytotoxicity call was “inactive”. The entry for `O=C(O)[C@@H]1CCCCN1` is “inactive”; for `C[C@H](CO)N1C[C@H](C)[C@H](CN(C)S(=O)(=O)c2cccs2)Oc2ccc(NS(=O)(=O)c3ccc(F)cc3)cc2CC1=O` it is “inactive”; for `CCS(=O)(=O)Nc1ccc2c(c1)C(=O)N(C)[C@@H]1CC[C@@H](CC(=O)N[C@H]3CCN(Cc4ccccc4)C3)O[C@@H]1CO2` it is “inactive”. For `CNC(=O)c1ccc(CO)cc1`, the cytotoxicity call was “inactive”.
